Potency, activation and activity change, negative = inhibition data for 37 compounds are collected here from PubChem BioAssay (NCATS).

Records with an inconclusive call do not appear. Values without a mark were called inactive. Activity calls are given as the source filed them. The call rests on the fitted dose curve; in most records, active means well fitted curve in the direction sought with a large enough effect; inconclusive means small, poorly fitted or top-dose-only effect, or another doubt; inactive means no such curve, though single readings can be large; an effect the other way counts as inactive or inconclusive.

Experiment [1] concerns the target Rap guanine nucleotide exchange factor 3 (Homo sapiens) (UniProt O95398). Put plainly: Confirmatory qHTS for antagonist of cAMP-regulated guanine nucleotide exchange factor 3 (EPAC1) (AID 1645880). Further: nearly all actives have a fitted effect of over 55% in size. Further: potency means the concentration at half of the fitted maximal effect. In short, it runs like this:
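Nucleotide exchange uses 100 nM EPAC1, 250 nM RAP1B-BODIPY-GDP and 50 uM GDP, with compounds in a concentration-titration series. After 5 min at room temperature, fluorescence (480 nm ex/540 nm em) is read every 5 min for 30 min. Data are normalized to control ATA and DMSO.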
(In qHTS, concentration-response curves come from the screen itself.)

Experiment [2] shares this target. Put plainly: Confirmatory qHTS for agonist of cAMP-regulated guanine nucleotide exchange factor 3 (EPAC1) (AID 1645881).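 Further: EPAC1 catalysed release of BODIPY-GDP from Rap1B seen as fluorescence loss; 100% = effect of cAMP agonist control; nearly all actives have a fitted effect of over 75% in size.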
The target in experiment [3] is Rap guanine nucleotide exchange factor 4 (Homo sapiens) (UniProt Q8WZA2). Put plainly: Confirmatory qHTS for agonist of cAMP-regulated guanine nucleotide exchange factor 4 (EPAC2) (AID 1645884).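 Further: nucleotide exchange releases bodipy-GDP from Rap1 and this lowers its fluorescence; on the % scale 0 is the no-effect control and ±100 the full control effect; nearly all actives have a fitted effect of over 65% in size.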
The target is the same in experiment [4]. The experiment is described as follows: Confirmatory qHTS for antagonist of cAMP-regulated guanine nucleotide exchange factor 4 (EPAC2) (AID 1645885). Further: nearly all actives have a fitted effect of over 25% in size. Further: potency means the concentration at half of the fitted maximal effect. On activity change, negative = inhibition: on the % scale 0 is the no-effect control and ±100 the full control effect.
Experiment [5] addresses Rap guanine nucleotide exchange factor 3 (Homo sapiens) (UniProt O95398). The experiment is described as follows: Counterscreen qHTS for antagonist of cAMP-regulated guanine nucleotide exchange factor 3 (EPAC1) (AID 1645888).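 Further: fluorescence loss as bound BODIPY-GDP is released from Rap1B; % of control where 0% means no effect.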 The essentials:
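Rap1B-BODIPY-GDP 250 nM + GDP 50 uM; cpds 7-pt, final 9.74 nM–152 uM (activator mode) or from 7.32 nM upwards (inhibitor mode); RT; FI 480/540 nm at 5 and 30 min, then ± cAMP, reread.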
On the technique in general: A counterscreen serves to expose hits that act by an unwanted route or on another target.

Chain of Rap guanine nucleotide exchange factor 3 (Homo sapiens) (O95398 whole entry, looked up): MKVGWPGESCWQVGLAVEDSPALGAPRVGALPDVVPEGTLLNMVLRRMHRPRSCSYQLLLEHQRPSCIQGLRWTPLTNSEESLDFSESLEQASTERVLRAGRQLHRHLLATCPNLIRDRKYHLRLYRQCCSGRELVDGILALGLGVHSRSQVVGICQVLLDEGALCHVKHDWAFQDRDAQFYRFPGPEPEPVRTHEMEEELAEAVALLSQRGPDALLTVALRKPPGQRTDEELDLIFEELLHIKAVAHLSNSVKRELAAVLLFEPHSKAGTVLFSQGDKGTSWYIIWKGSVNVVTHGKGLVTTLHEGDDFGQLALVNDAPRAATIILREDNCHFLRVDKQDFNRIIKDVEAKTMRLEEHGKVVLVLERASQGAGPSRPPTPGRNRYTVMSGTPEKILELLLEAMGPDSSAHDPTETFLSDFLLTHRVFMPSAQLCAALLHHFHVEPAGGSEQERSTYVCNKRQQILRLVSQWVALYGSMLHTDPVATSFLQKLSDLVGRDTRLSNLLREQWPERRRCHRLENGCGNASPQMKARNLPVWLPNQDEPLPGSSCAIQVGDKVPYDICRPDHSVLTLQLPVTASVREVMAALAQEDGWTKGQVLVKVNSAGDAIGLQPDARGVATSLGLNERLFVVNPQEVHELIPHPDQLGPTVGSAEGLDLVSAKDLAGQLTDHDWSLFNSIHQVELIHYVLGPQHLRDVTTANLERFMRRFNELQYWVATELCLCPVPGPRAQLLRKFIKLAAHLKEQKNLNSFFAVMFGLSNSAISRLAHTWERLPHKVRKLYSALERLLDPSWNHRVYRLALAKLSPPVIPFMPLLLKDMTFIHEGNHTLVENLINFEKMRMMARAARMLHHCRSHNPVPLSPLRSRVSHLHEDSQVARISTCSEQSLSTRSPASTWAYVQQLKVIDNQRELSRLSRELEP
Chain of Rap guanine nucleotide exchange factor 4 (Homo sapiens) (Q8WZA2 whole entry, looked up): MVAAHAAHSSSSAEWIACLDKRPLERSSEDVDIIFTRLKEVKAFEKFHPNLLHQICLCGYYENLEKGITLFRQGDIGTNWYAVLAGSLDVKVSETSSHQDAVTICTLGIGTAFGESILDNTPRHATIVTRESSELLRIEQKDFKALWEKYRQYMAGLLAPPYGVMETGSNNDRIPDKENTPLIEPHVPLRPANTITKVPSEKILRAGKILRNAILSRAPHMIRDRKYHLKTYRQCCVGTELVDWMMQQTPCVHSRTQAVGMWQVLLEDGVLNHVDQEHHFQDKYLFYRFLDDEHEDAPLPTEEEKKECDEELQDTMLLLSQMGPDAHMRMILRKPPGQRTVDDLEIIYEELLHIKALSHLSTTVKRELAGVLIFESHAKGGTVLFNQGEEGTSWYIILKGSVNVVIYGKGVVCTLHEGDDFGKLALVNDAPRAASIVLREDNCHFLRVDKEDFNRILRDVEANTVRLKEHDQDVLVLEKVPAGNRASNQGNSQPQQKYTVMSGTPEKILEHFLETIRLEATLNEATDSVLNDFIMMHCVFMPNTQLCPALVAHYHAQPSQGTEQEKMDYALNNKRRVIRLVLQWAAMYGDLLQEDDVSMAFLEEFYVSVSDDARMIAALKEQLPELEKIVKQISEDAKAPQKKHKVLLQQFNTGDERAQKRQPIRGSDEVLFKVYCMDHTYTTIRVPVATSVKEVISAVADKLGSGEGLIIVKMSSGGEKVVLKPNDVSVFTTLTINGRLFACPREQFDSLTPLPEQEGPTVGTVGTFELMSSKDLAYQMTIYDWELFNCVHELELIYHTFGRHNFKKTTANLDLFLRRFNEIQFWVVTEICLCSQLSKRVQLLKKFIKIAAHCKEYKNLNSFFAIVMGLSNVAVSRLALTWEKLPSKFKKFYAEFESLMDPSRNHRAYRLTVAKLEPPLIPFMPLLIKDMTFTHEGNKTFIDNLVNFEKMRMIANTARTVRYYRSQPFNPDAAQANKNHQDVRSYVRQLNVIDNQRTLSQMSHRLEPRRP

As for `Cc1ccc(C2C(C#N)=C3N=C(N)c4ccccc4N3C3=C2C(=O)CCC3)cc1` (stereo not given), the Potency result in experiment [1], in experiment [2] and in experiment [4] was “inactive” throughout. Also, the activation in experiment [3] was 5.16% [at 17.1 µM, percent relative to cAMP agonist control]. Besides, in experiment [5], the activity change, negative = inhibition is -7.3% [at 30.8 µM].

Regarding `O=C(CSc1nnc(SCc2ccccc2)s1)N/N=C/C=C\c1ccco1`, in experiment [1], the Potency was 42.6 µM (active). In addition, the Potency entry in experiment [2], in experiment [3], in experiment [4] and in experiment [5] was “inactive” in each case.

`O=C(NCc1ccco1)c1c[nH]c2ccc(S(=O)(=O)N3CCOCC3)cc2c1=O`: the Potency result in experiment [1], in experiment [2] and in experiment [4] was “inactive” each time. For the same compound, in experiment [3], the activation was 7.59% [at 17.1 µM, percent relative to cAMP agonist control]. In addition, the activity change, negative = inhibition in experiment [5] is 1.66% [at 30.8 µM].

On to `CCOC(=O)c1oc2ccccc2c1CN1CCN(C(=O)c2ccccc2)CC1`, for which the Potency result in experiment [1], in experiment [2], in experiment [3], in experiment [4] and in experiment [5] was “inactive” each time.

`NC(=O)COC(=O)/C=C/c1ccc2ccccc2n1`: the Potency entry in experiment [1], in experiment [2], in experiment [3], in experiment [4] and in experiment [5] was “inactive” each time.

As for `COc1cc(S(=O)(=O)Nc2ccc(C)cc2)ccc1N=Cc1c(C)c(C#N)c(=O)n(C)c1O`, the Potency entry in experiment [1], in experiment [2], in experiment [3], in experiment [4] and in experiment [5] was “inactive” each time.

In the case of `O=C(OCc1ccc([N+](=O)[O-])cc1)c1cc(=O)c2ccccc2o1`, the Potency entry in experiment [1], in experiment [2], in experiment [3], in experiment [4] and in experiment [5] was “inactive” throughout.

As for `Cc1ccc(NC(=O)c2c(NC(=O)C(F)(F)F)sc3c2CCCCC3)cc1`, the Potency in experiment [1] was 84.9 µM (active). For the same compound, the Potency result in experiment [2], in experiment [3], in experiment [4] and in experiment [5] was “inactive” each time.

For the compound `CCOC(=O)[C@H]1Nc2ccc(Cl)cc2[C@@H]2[C@H]1C1CC(c3ccccc31)N2C(=O)OCc1ccccc1` (stereo not given in full), the Potency result in experiment [1], in experiment [2] and in experiment [4] was “inactive” in each case. In experiment [3], the activation is 1.97% [at 17.1 µM, percent relative to cAMP agonist control]. Besides, the activity change, negative = inhibition in experiment [5] is 4.44% [at 30.8 µM].

With `COc1ccc(C(=O)NCc2ccc3c(c2)CCN3C(=O)c2ccc(C)cc2)cc1`, the Potency result in experiment [1], in experiment [2], in experiment [3], in experiment [4] and in experiment [5] was “inactive” in each case.

With `O=C1/C(=C/C=C/c2ccco2)SC(=S)N1NS(=O)(=O)c1ccccc1`, the Potency in experiment [1] is 5.62 µM (active). The Potency entry in experiment [2] and in experiment [4] was “inactive” in each case. Also, the activation in experiment [3] is 11.3% [at 17.1 µM, percent relative to cAMP agonist control]. The activity change, negative = inhibition in experiment [5] was 17.5% [at 30.8 µM].

As to `COc1ccc([N+](=O)[O-])cc1NC(=S)Nc1ccccc1`, the Potency entry in experiment [1], in experiment [2], in experiment [3], in experiment [4] and in experiment [5] was “inactive” each time.

Consider `O=C(Nc1ccccn1)c1cccc(S(=O)(=O)N2CCc3ccccc3C2)c1`, for which the Potency entry in experiment [1], in experiment [2], in experiment [3], in experiment [4] and in experiment [5] was “inactive” throughout.

As for `O=C(NCCN1CCCC1)C(c1ccccc1)c1ccccc1`, the Potency result in experiment [1], in experiment [2], in experiment [3], in experiment [4] and in experiment [5] was “inactive” each time.

Turning to `Cc1ccccc1-c1nc(CS(=O)(=O)CC(=O)N(C)C2CCCCC2)c(C)o1`, the Potency entry in experiment [1], in experiment [2], in experiment [3], in experiment [4] and in experiment [5] was “inactive” in each case.

As for `CC1=CC2=NC(=O)/C(=C\c3cccn3CCOc3ccc(C)c(C)c3)C(=N)N2O1`, the Potency entry in experiment [1], in experiment [2], in experiment [3], in experiment [4] and in experiment [5] was “inactive” in each case.

Take `Cc1ccc(N(Cc2cccs2)C(=O)c2ccccc2Cl)cc1`: the Potency entry in experiment [1], in experiment [2], in experiment [3], in experiment [4] and in experiment [5] was “inactive” throughout.

In the case of `O=C(CCc1ccc(O)c(O)c1)N/N=C/c1cc2c(cc1[N+](=O)[O-])OCO2`, the Potency in experiment [1] is 23.9 µM (active). For the same compound, the Potency entry in experiment [2], in experiment [3], in experiment [4] and in experiment [5] was “inactive” throughout.

In the case of `COc1ccc2c(c1)c1nnc(SCC(=O)NC3CC3)nc1n2C`, the Potency entry in experiment [1], in experiment [2], in experiment [3] and in experiment [5] was “inactive” in each case. In addition, the Potency in experiment [4] was 84.9 µM (active).

On to `COCCCn1c(=N)c(C(=O)NCc2cccnc2)cc2c(=O)n3cc(C)ccc3nc21`, for which the Potency result in experiment [1], in experiment [2], in experiment [3], in experiment [4] and in experiment [5] was “inactive” throughout.

With `N#CC1(NC(=O)COC(=O)c2nc(Cl)c(Cl)c(N)c2Cl)CCCCC1`, the Potency result in experiment [1], in experiment [2], in experiment [3], in experiment [4] and in experiment [5] was “inactive” in each case.

As to `CCCCN1C(=O)C(CC(=O)NC2CCCCC2)CC(C(=O)N2CCCCCC2)=C1C` (stereo not given), the Potency result in experiment [1], in experiment [2] and in experiment [4] was “inactive” throughout. For the same compound, the activation in experiment [3] is 8.48% [at 17.1 µM, percent relative to cAMP agonist control]. In addition, the activity change, negative = inhibition in experiment [5] was -2.29% [at 30.8 µM].

Turning to `O=C(/C=C/c1ccco1)c1cccc([N+](=O)[O-])c1`, the Potency in experiment [1] was 42.6 µM (active). In addition, the Potency entry in experiment [2], in experiment [3], in experiment [4] and in experiment [5] was “inactive” each time.

For the compound `CC(=O)C(Sc1nnnn1-c1ccc(O)cc1)c1ccccc1` (stereo not given), the Potency entry in experiment [1], in experiment [2], in experiment [3], in experiment [4] and in experiment [5] was “inactive” throughout.

Regarding `CCn1c(CSc2nc3ccccc3s2)nnc1SCC(=O)c1ccc(O)c(O)c1`, the Potency entry in experiment [1], in experiment [2], in experiment [3], in experiment [4] and in experiment [5] was “inactive” throughout.

In the case of `CCOC(=O)c1[nH]c(C)c(C(=O)NC(C)(C)C)c1C`, the Potency result in experiment [1], in experiment [2], in experiment [3], in experiment [4] and in experiment [5] was “inactive” each time.

Turning to `O=C(CN1CCOCC1)Nc1ccccc1Sc1ccc(Cl)cc1`, the Potency result in experiment [1], in experiment [2], in experiment [3], in experiment [4] and in experiment [5] was “inactive” throughout.

Take `COc1cc(/C=C/C(=O)OCC(=O)Nc2oc(C)c3c(C)n[nH]c(=O)c23)ccc1OC(F)F`: the Potency entry in experiment [1], in experiment [2], in experiment [3], in experiment [4] and in experiment [5] was “inactive” in each case.

As to `Cc1cc(C)cc(C(O)c2ncc(-c3ccccc3Cl)[nH]2)c1` (stereo not given), the Potency entry in experiment [1], in experiment [2] and in experiment [4] was “inactive” in each case. In experiment [3], the activation was 2.23% [at 17.1 µM, percent relative to cAMP agonist control]. The activity change, negative = inhibition in experiment [5] was -7.63% [at 30.8 µM].

`CCOCCCn1c(SCC(=O)Nc2cccc(OC)c2)nc2ccccc2c1=O`: the Potency result in experiment [1], in experiment [2], in experiment [3], in experiment [4] and in experiment [5] was “inactive” in each case.

`Cc1ccc(S(=O)(=O)N2[C@@H](c3ccc(Br)cc3)C(C(=O)O)=CC[C@H]2c2ccc(Cl)c(Cl)c2)cc1`: the Potency in experiment [1] was 67.5 µM (active); in experiment [4] it was 33.8 µM (active). The Potency result in experiment [2], in experiment [3] and in experiment [5] was “inactive” each time.

For the compound `CNc1ccc(Br)cc(C(=O)/C=C/c2ccc(Cl)cc2Cl)c1=O`, in experiment [1], the Potency is 12 µM (active). For the same compound, the Potency entry in experiment [2], in experiment [3], in experiment [4] and in experiment [5] was “inactive” each time.

`CCn1nc([N+](=O)[O-])c(C(C#N)c2nc3cc(C(F)(F)F)ccc3s2)c(Cl)c1=O` (stereo not given): the Potency in experiment [1] is 12.6 µM (active). Also, the Potency entry in experiment [2] and in experiment [4] was “inactive” in each case. The activation in experiment [3] is 12.4% [at 17.1 µM, percent relative to cAMP agonist control]. Also, in experiment [5], the activity change, negative = inhibition is -19.4% [at 30.8 µM].

Consider `Cc1ccc(C)c(N(C)C(=O)c2cn(C)c(=O)c3ccccc23)c1`, for which the Potency entry in experiment [1], in experiment [2], in experiment [3], in experiment [4] and in experiment [5] was “inactive” in each case.

On to `COC(=O)c1ccc2c(=O)n3nc(Nc4cc(OC)ccc4OC)sc3nc2c1`, for which the Potency result in experiment [1], in experiment [2], in experiment [3], in experiment [4] and in experiment [5] was “inactive” in each case.

As for `CCC(C(=O)OCC(=O)Nc1cc(C)ccc1OC)c1ccccc1` (stereo not given), the Potency result in experiment [1], in experiment [2] and in experiment [4] was “inactive” each time. The activation in experiment [3] is 3.82% [at 17.1 µM, percent relative to cAMP agonist control]. The activity change, negative = inhibition in experiment [5] was -13% [at 30.8 µM].

Turning to `CCOC(=O)C1CCN(C(c2cc(OC)c(OC)c(OC)c2)c2sc3nc(C)nn3c2O)CC1` (stereo not given), the Potency entry in experiment [1], in experiment [2] and in experiment [4] was “inactive” throughout. Moreover, in experiment [3], the activation was 3.51% [at 17.1 µM, percent relative to cAMP agonist control]. The activity change, negative = inhibition in experiment [5] is -38.9% [at 30.8 µM].
